Luciferase inh: blocks Photinus pyralis firefly luciferase activity. P08659. purified firefly luciferase, luminescence, 8 min. Potency, µM (series often up to 57.1 µM), actives largely listed as inhibitors. actives 2.2% (n = 72,000). AID 411; note: nearly all actives have a fitted effect of over 40% in size
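Firefly luciferase (PKLight detection mix) with 10 uM ATP in pH 7.2 imidazole buffer (KCl, MgCl2, Tween 20, BSA). Compounds tested across a concentration series (qHTS). Luminescence read after 8 min at ambient temperature.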
Caspase-7 inhib: blocks human caspase-7 allosterically or competitively; AID 889; recombinant caspase-7, Ac-DEVD-AFC fluorescence rate; Potency, µM (highest dose often 57.5 µM), most hits filed as inhibitors; actives 0.02% (n = 75,000); P55210; active = well fitted inhibition curve with a large enough effect in the main read-out, with a control signal flat, not every such curve was filed as active; inconclusive = small, poorly fitted or top-dose-only effect, or a change in a side signal
Tau fil binding: tau filament binding. P10636. recombinant tau filaments, thioflavin S fluorescence, 15 h; filaments grown with octadecylsulfate alongside compound. Potency, µM (series often up to 57.1 µM). actives 2% (n = 71,000). AID 596;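 note: actives lower thioflavin S fluorescence by blocking filaments or displacing dye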
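Recombinant tau protein (human, 1 uM final) plus 30 uM ODS in HEPES pH 7.4 with NaCl, DTT and thioflavine S. Compound present from the start; fluorescence at 510 nm after 15 h, 37 C.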
Caspase-1 inhib: allosteric or competitive inhibitors of human caspase-1; Potency, µM (highest dose often 57.5 µM), usual class: inhibitors; P29466; Caspase-1 enzyme, Ac-WEHD-AFC fluorogenic rate; actives 0.03% (n = 75,000)
Bst PK mod: modulators of Bacillus stearothermophilus pyruvate kinase; actives 1.2% (n = 51,000); purified pyruvate kinase, luminescence ATP production; ribose 5-phosphate activator present at AC10; Potency, µM; AID 361; in the data active = potency below about 11 µM; inconclusive = mostly about 12 µM to 25 µM;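 the screen sought inhibitors and activators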
A number is an active result; - = inactive; ? = inconclusive; . = not tested or not shown; [ ] = dose if it differs, or a comment. In the library only some 4% were active in any assay of this set; here they are far more common. Unless noted, calls come from the whole dose curve; as a rule, active = well fitted curve in the direction sought with a large enough effect; inconclusive = small, poorly fitted or top-dose-only effect, or another doubt; inactive = no such curve, though single readings can be large; an effect the other way counts as inactive or inconclusive.

SMILES	Luciferase inh	Caspase-7 inhib	Tau fil binding	Caspase-1 inhib	Bst PK mod
CCCCNC(=O)c1cc(-c2ccc(OC)cc2)on1	-	-	-	-	-
Cc1ccc(-c2nc3cc(NC(=O)C(C)C)ccc3o2)cc1	5.01µM	-	-	-	.
C=C1C[C@@]23C[C@]1(O)CC[C@@H]2[C@]12C=C[C@@H](O)[C@@](C)(C(=O)O1)[C@@H]2[C@@H]3C(=O)O	-[11.4 µM]	.	?	.	.
O=c1c2c3nc4ccccc4nc3n(Cc3ccccc3)c2ncn1Cc1ccco1	-	?	10µM	.	-
COc1ccc(OC(=O)c2cc3ccccc3o2)cc1	7.94µM	.	.	.	?
NC1(C(=O)NC2(C(=O)O)CCCC2)CCCC1	-[11.4 µM]	-[11.5 µM]	-[11.4 µM]	-[11.5 µM]	.
O=c1c(-c2ccccc2)nc2cnc(Nc3ccccc3)nc2n1Cc1cccs1	-[11.4 µM]	?	-	.	.
O=C(COC(=O)c1cc(-c2cccs2)nc2ccccc12)NCc1ccco1	-	?	15.8µM	.	.
CN1/C(=C\P(=O)(N(C)C)N(C)C)C(C)(C)c2ccccc21	-	-	10µM	-	-
COCC(=O)N1CCC2(CC1)CN(c1ccncc1)C2	-[11.4 µM]	-	-	-	.
Cc1occc1-c1nc(-c2ccccn2)no1	12.6µM	-	-	-	.
CCC1=C2CC[C@H]3C(=O)N(c4ccccc4)C(=O)[C@H]3[C@H]2[C@@]2(Cc3ccccc3)C(=NCc3ccccc3)OC(=O)N2C1=O	.	-	.	-	.
CCN(CC)CCCCn1c(-c2ccccc2)nc2c(N(CCOC)CCOC)nc(C)nc21	.	-	-	-	.
CCN(CC)CCNc1ccc(CO)c2sc3ccccc3c(=O)c12	-	-	3.98µM	-	.
N#Cc1ccccc1-c1ccc2ncnc(NCc3cccs3)c2c1	-[2.29 µM]	-	-	-	.
CCOc1ncccc1C(=O)Oc1ccc2c(c1)OCO2	-	-	-	-	-
COc1ccc2nc(C)cc(Nc3ccc(N4CCOCC4)cc3)c2c1	-	-	5.01µM	-	?
Oc1oc(-c2ccco2)nc1C=Nc1ccccc1	15.8µM	-	-	-	-
CC(C)(CC(=O)Nc1ccccc1)C(=O)O	-[11.4 µM]	-[11.5 µM]	-[11.4 µM]	-[11.5 µM]	.
Cc1ccc(-c2nc3cc(NC(=O)C(C)C)ccc3o2)cc1C	2µM	-	-	-	1.74
FC(F)(F)c1cc(CN2CC3(CCNCC3)C2)cc(C(F)(F)F)c1	-[11.4 µM]	-	12.6µM	-	.
CCOC(=O)Cc1nc2ccccc2[nH]1	-	-	-	-	-
N/C(CC/C(N)=N/O)=N\O	-[11.4 µM]	-[11.5 µM]	-[11.4 µM]	-[11.5 µM]	.
OCC1OC(n2cnc3c(=S)nc[nH]c32)C(O)C1O (centres undefined)	.	-	.	-	.
O=C1c2c(O)ccc([N+](=O)[O-])c2C(=O)c2c([N+](=O)[O-])ccc(O)c21	.	-	0.2µM	-	.
SMILES	Luciferase inh	Caspase-7 inhib	Tau fil binding	Caspase-1 inhib	Bst PK mod
Cc1cccn2c(=O)c3cc(C(=O)NC(C)c4ccccc4)c(=N)n(CCCn4ccnc4)c3nc12 (centres undefined)	-	?	1.26µM	.	-
C=CCCCCCCC=C	.	-	-	-	.
COc1ccc(C2CC(C(F)(F)F)n3nc(C(=O)Nc4ccc5c(c4)OCO5)cc3N2)cc1 (centres undefined)	-	-	-	-	.
c1ccc(-c2noc(-c3ccc4c(c3)OCO4)n2)nc1	0.794µM	-	-	-	0.861
COc1ccc(C(=O)c2c[nH]c3ccccc23)cc1	10µM	-	-[11.4 µM]	-	.
FC(F)(F)c1cc(CN2CC[C@@]3(CCCNC3)C2)cc(C(F)(F)F)c1	-[11.4 µM]	-	-	-	.
CC(=O)c1cccc(NC(=O)Nc2cccnc2)c1	-	-	-	-	-
N#Cc1cc2c(nc1SCc1ccncc1)CCC2	-	-	6.31µM	-	-
CCn1c(=N)c(C(=O)NC)cc2c(=O)n3cccc(C)c3nc21	-	?	-	.	-
Cc1ccc(N=Nc2c(O)c3ccccc3[nH]c2=O)c(S(=O)(=O)N(C)C)c1	3.16µM	-[11.5 µM]	-[11.4 µM]	-[11.5 µM]	.
CC(=O)Nc1ccc2nc(-c3cccs3)[nH]c2c1	15.8µM	-	-[11.4 µM]	-	.
O=C1N/C(=C\c2ccccc2)c2ccccc21	-	-	-	-	5.57
CCN(CC)c1ccc(NC(=O)C(C)C)cc1	-	-	-	-	-
COc1ccccc1Nc1nnc(SCC(=O)N2CCCC2=O)s1	20µM	-	-	-	.
C=C1CC[C@@H]2O[C@@]2(C)CC[C@H]2[C@H]1CC2(C)C	.	-	.	-	.
COc1ccc(COC(=O)N/N=C2/C[C@@H](O)[C@@H](O)[C@@H]3[C@@H]4C(=O)N(C[C@@H]5CCCO5)C(=O)[C@H]4CC[C@@H]23)cc1	-[11.4 µM]	-[11.5 µM]	.	-[11.5 µM]	.
CC1=CC(=C2C(=O)c3ccccc3C2=O)C=C(C)N1C	15.8µM	-	-	-	.
